According to ChEMBL document CHEMBL1201862, “PubChem BioAssay data set” (2004):
Results with a measured potency or affinity are listed apart.

molecular target: T1, fMet-Leu-Phe receptor (Homo sapiens) (UniProt P21462); experiment: FPR1 fluorescent ligand binding inhibitors, dose response, cell-based, flow cytometry, Ki from IC50 (AID 724); format: functional
T1 sequence (whole entry): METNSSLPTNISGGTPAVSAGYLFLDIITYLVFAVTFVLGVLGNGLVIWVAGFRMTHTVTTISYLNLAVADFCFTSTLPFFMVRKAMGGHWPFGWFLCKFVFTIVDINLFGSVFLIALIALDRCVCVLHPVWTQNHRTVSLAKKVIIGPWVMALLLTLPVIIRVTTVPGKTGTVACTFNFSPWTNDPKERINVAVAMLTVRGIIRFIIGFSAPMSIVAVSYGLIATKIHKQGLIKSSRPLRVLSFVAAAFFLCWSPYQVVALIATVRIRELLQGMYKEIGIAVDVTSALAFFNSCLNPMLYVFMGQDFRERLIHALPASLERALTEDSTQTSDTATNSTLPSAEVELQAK

KI MICROM, active:
COc1ccc(-c2c(C(F)(F)F)oc3cc(OC(=O)c4ccco4)ccc3c2=O)cc1OC 3.3 µM
COc1ccc(-c2c(C(F)(F)F)oc3cc(OC(=O)c4cccnc4)ccc3c2=O)cc1OC 8.9 µM
COc1ccccc1-c1c(C(F)(F)F)oc2cc(OC(=O)c3ccco3)ccc2c1=O 1.1 µM
CCc1cc2c(=O)c(-c3nc4ccccc4n3C)c(C)oc2cc1OC(C)=O 0.3 µM
O=C(Oc1ccc2c(=O)c(-c3ccccc3Cl)c(C(F)(F)F)oc2c1)c1cccs1 1.1 µM
Cc1[nH]c2c(-c3ccc(Cl)cc3)c(C(F)(F)F)nn2c(=O)c1Cc1ccccc1 2.5 µM

KI MICROM, inactive:
O=C(Oc1ccc2c(=O)c(Oc3ccccc3Br)c(C(F)(F)F)oc2c1)c1cccs1 > 44.3 µM
Cc1cccc(C)c1NC(=O)C(NC(=O)Cc1cccs1)c1ccccc1 (stereo not given) > 44.3 µM
CCC(C)(C(=O)NC1CCCCC1)N(Cc1cccs1)C(C)=O (stereo not given) > 44.3 µM
O=C1CC(c2ccccc2C(F)(F)F)C2=C(CC(c3cccs3)CC2=O)N1 (stereo not given) > 44.3 µM
COc1ccc(C2C(C(=O)N3CCCC(C)C3)c3ccccc3C(=O)N2C)cc1 (stereo not given) > 44.3 µM
COc1ccc(-c2c(C)nn3c(=O)c4c([nH]c23)CCCC4)cc1 > 44.3 µM
Cc1sc2c(c1C)c(=O)n(Cc1ccccc1)c(=O)n2Cc1ccccc1F > 44.3 µM
COc1cccc(/C=C2/C(=O)NN(c3ccc(C)cc3)C2=O)c1 > 44.3 µM
COCCN1C(=O)C(O)=C(C(=O)c2ccccc2)C1c1ccccc1OC (stereo not given) 12.4 µM
COc1ccc(OC)c(CNC(=O)Cn2c(=O)sc3ccccc32)c1 > 44.3 µM
Cc1cccc(C2CC(=O)NC3=C2C(=O)CC(c2cccs2)C3)c1 (stereo not given) > 44.3 µM
COc1cccc(-c2ccnc3[nH]n(-c4ccccc4)c(=O)c23)c1 > 44.3 µM
CCCC(=O)N(Cc1ccco1)S(=O)(=O)c1cccc2cccnc12 > 44.3 µM
CC(C)C(=O)N(Cc1ccco1)S(=O)(=O)c1cccc2cccnc12 > 44.3 µM
